target: APOBEC3G R374E/R376D (Homo sapiens, UniProt Q9HC16 Q9HC16:1-384, R374E,R376D); assay: FP; binding impaired by 46%; 5 mM MgCl2, 37 C; settings: tags: Sf9, pAcG2T; label: internal fluorescein-dT; ssDNA; [15 (fluorescein-dT)]
Experimental: Apo3G-DNA binding were monitored by changes in steady state fluorescence depolarization (rotational anisotropy). Reaction mixtures (70 μl), containing an F-labeled DNA ([…]) in buffer (50 mM HEPES, pH 7.3, 1 mM DTT and 5 mM MgCl₂) and varying concentration of 0 to 500 nM Apo3G, were incubated at 37° C. The sequence of the ssDNA is: tta gat gag tgt aa(FdT) gtg ata tat gtg tat. Rotational anisotropy was measured as described previously (Chelico et al., 2006). The fraction of DNA bound to protein was determined as described previously (Bertram et al., 2004).

Sequence of APOBEC3G R374E/R376D (Q9HC16 whole entry R374E/R376D, one chain of several): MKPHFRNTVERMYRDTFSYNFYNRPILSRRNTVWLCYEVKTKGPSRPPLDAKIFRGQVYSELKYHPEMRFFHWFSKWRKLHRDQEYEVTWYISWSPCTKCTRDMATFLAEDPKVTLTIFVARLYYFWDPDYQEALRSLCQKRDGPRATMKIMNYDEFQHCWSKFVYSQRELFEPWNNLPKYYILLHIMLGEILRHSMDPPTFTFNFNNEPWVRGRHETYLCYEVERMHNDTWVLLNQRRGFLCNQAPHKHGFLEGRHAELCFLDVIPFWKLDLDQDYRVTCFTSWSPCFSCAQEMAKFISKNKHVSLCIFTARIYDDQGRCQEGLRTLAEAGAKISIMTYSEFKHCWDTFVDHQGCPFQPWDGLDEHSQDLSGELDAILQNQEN

Sequence	binding signal
TTAGATGAGTGTAATGTGATATATGTGTAT	54 % of wt

Reference: US20100081621, “Crystal structure of the catalytic domain of the viral restriction factor APOBEC3G” (published 2010)
